In PubChem BioAssay (EPA / NIEHS):
Records with an inconclusive call do not appear. Activity calls are given as the source filed them. The calls were made as follows, unless noted: active = hit-call score of the fitted dose curve at least 0.9, where 1 is the maximum; inactive = score below 0.9.

What was measured:
[1] = ATG_PBREM_CIS: Attagene CIS-FACTORIAL HepG2 Assay for human Phenobarbital-responsive Enhancer Module (PBREM) (AID 2282955); settings: HepG2 PBREM cis-reporter, Attagene multiplexed transcription; actives raise or lower the signal
Procedure, shortened: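 After a 24 h incubation with test chemical, transfected HepG2 cells yield total RNA; reporter-specific RT-PCR products are fluorescently labelled, HpaI-digested and resolved by capillary electrophoresis against ROX size standards.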

[2] = biological target: Paired box protein Pax-6 (Homo sapiens) (UniProt P26367); experiment: ATG_Pax6_CIS: Attagene CIS-FACTORIAL HepG2 Assay for human Paired Box 6 (PAX6) (AID 2282956); settings: HepG2 CIS-FACTORIAL PAX6 reporter transcription, RNA readout; actives raise or lower the signal
Procedure, shortened: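 Transient MRTU transfection of HepG2 → compound exposure 24 h → TriZol RNA, oligo(dT) RT → PCR, 6-FAM primer extension, HpaI cut → capillary electrophoresis; activity fitted both directions against DMSO.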

[3] = ATG_PXRE_CIS: Attagene CIS-FACTORIAL HepG2 Assay for human Pregnane X Receptor Element (PXRE) (AID 2282957); settings: HepG2 Attagene CIS-FACTORIAL PXRE reporter, mRNA; actives raise or lower the signal
Procedure, shortened: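 Multiplexed cis-reporter assay in transiently transfected human HepG2 cells; 24 h chemical exposure. Reporter transcripts quantified by RT-PCR with fluorescent labeling and capillary electrophoresis.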

[4] = ATG_PPRE_CIS: Attagene CIS-FACTORIAL HepG2 Assay for human Peroxisome Proliferator-activated Response Element (PPRE) (AID 2282958); settings: HepG2 PPRE cis-element reporter, Attagene transcription factor profiling; actives raise or lower the signal
Procedure, shortened: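 Multiplexed reporter transcription units under cis-regulatory promoters were transfected into HepG2 cells to capture endogenous factor activity. A 24 h incubation preceded RNA isolation and fluorescent RT-PCR fragment analysis.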

[5] = ATG_RORE_CIS: Attagene CIS-FACTORIAL HepG2 Assay for human RAR-related Orphan Receptor Element (RORE) (AID 2282959); settings: HepG2 Attagene cis-factorial RORE reporter, mRNA; actives raise or lower the signal
Procedure, shortened: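 Fluorescence intensity of reporter-specific cDNA fragments, separated by capillary electrophoresis, gives the signal. Source: HepG2 liver cells transiently transfected with cis-element reporters and exposed 24 h; DMSO-normalized bidirectional fit.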

[6] = biological target: Transcription factor Sp1 (Homo sapiens) (UniProt P08047); experiment: ATG_Sp1_CIS: Attagene CIS-FACTORIAL HepG2 Assay for human Specificity Protein 1 (Sp1) (AID 2282961); settings: HepG2 Sp1 cis-reporter transcription, actives raise or lower the signal
Procedure, shortened: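 Sp1-driven reporter mRNA, read as capillary electrophoresis fluorescence after RT-PCR, in transiently transfected HepG2 cells dosed for 24 h; signal change in either direction relative to DMSO.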

[7] = ATG_SREBP_CIS: Attagene CIS-FACTORIAL HepG2 Assay for human Sterol Regulatory Element Binding (SREBP) (AID 2282962); settings: HepG2 Attagene cis-factorial SREBP reporter, mRNA; actives raise or lower the signal
Procedure, shortened: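 Transfected HepG2 (cis-regulated reporter library, endogenous TFs) → compound 24 h → total RNA → oligo(dT) RT → reporter-specific PCR → FAM primer extension, HpaI cut → CE fluorescence. Fit bidirectional vs DMSO.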

[8] = biological target: Signal transducer and activator of transcription 3 (Homo sapiens) (UniProt P40763); experiment: ATG_STAT3_CIS: Attagene CIS-FACTORIAL HepG2 Assay for human Signal Transducer and Activator of Transcription 3 (STAT3) (AID 2282963); settings: HepG2, Attagene cis-factorial STAT3 reporter transcription; actives raise or lower the signal
Procedure, shortened: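 Values derive from bidirectional fits relative to DMSO of reporter mRNA levels, measured by RT-PCR with capillary electrophoresis, in HepG2 cells carrying transiently transfected cis-regulated reporter units and exposed 24 h.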

[9] = ATG_TA_CIS: Attagene CIS-FACTORIAL HepG2 Assay for human TA Basal Promoter (AID 2282964); settings: HepG2 Attagene CIS-factorial TA basal promoter reporter; actives raise or lower the signal
Procedure, shortened: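 HepG2 cells transiently transfected with multiple reporter units under cis promoter elements, reporting endogenous transcription factor activity; this endpoint tracks the TA basal promoter as background control. Reporter mRNA after 24 h dosing measured by RT-PCR/capillary electrophoresis; bidirectional fits versus DMSO.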

[10] = ATG_TCF_b_cat_CIS: Attagene CIS-FACTORIAL HepG2 Assay for human T-Cell-Factor with beta-catenin (TCF/b-cat) (AID 2282965); settings: HepG2 TCF/beta-catenin cis-reporter transcription, actives raise or lower the signal
Procedure, shortened: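 HepG2, transient MRTU transfection, cis-element-driven reporters (endogenous TFs). 24 h compound exposure. Readout: reporter mRNA by RT-PCR + 6-FAM primer extension, HpaI digest, capillary electrophoresis. Gain/loss fit vs DMSO baseline.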

[11] = ATG_TAL_CIS: Attagene CIS-FACTORIAL HepG2 Assay for human TAL Basal Promoter (AID 2282966); settings: HepG2 Attagene cis-factorial TAL promoter reporter; actives raise or lower the signal;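 also: background control endpoint measuring basal TAL promoter reporter mRNA not a specific factor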
Procedure, shortened: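 Steps: transfect HepG2 with multiple reporter transcription units; dose 24 h; isolate RNA, reverse-transcribe, PCR-amplify, label with 6-FAM, digest with HpaI; resolve by capillary electrophoresis. Bidirectional fitting against DMSO baseline.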

[12] = ATG_TGFb_CIS: Attagene CIS-FACTORIAL HepG2 Assay for human Transforming Growth Factor (TGF) (AID 2282967); settings: HepG2 Attagene CIS TGFb reporter, mRNA transcription; actives raise or lower the signal
Procedure, shortened: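 HepG2 cells transiently transfected with cis-promoter-driven multiple reporter units measure endogenous TF activity; reporter mRNA quantified at 24 h by RT-PCR, FAM labeling, HpaI digestion and capillary electrophoresis. Bidirectional fit vs DMSO.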

[13] = ATG_VDRE_CIS: Attagene CIS-FACTORIAL HepG2 Assay for human Vitamin D Receptor Element (VDRE) (AID 2282968); settings: HepG2 VDRE cis-reporter transcription, actives raise or lower the signal
Procedure, shortened: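 Cell-based multiplexed reporter format in human liver HepG2 cells, 24 h post-dose. Fluorescence from capillary electrophoresis of reporter cDNA gives the signal, with DMSO as negative control and baseline.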

[14] = biological target: Nuclear receptor subfamily 1 group I member 3 (Homo sapiens) (UniProt Q14994); experiment: ATG_CAR_TRANS: Attagene TRANS-FACTORIAL HepG2 Assay for human Constitutive Androstane Receptor (CAR) (AID 2282969; active = hit-call score of the fitted dose curve at least 0.9, where 1 is the maximum;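 also: activators raise reporter mRNA above DMSO so AC50 marks induction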); settings: HepG2 Attagene TRANS-FACTORIAL CAR reporter
Procedure, shortened: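 HepG2 cells transiently transfected with GAL4-UAS reporter units; TRANS format reads activity of exogenous chimeric NR-Gal4 protein. After 24 h dosing, reporter mRNA quantified by RT-PCR, 6-FAM labelling and capillary electrophoresis; gain of signal fitted against DMSO.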

[15] = biological target: X-box-binding protein 1 (Homo sapiens) (UniProt P17861); experiment: ATG_Xbp1_CIS: Attagene CIS-FACTORIAL HepG2 Assay for human X-box Binding Protein 1 (XBP1) (AID 2282972); settings: HepG2 XBP1 cis-element reporter, Attagene multiplex; actives raise or lower the signal
Procedure, shortened: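 HepG2, transient MRTU transfection (cis-promoter driven), 24 h compound exposure. Total RNA → oligo(dT) RT → PCR → 6-FAM labeling → HpaI cut → CE. Bidirectional fit vs DMSO.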

[16] = ATG_GAL4_TRANS: Attagene TRANS-FACTORIAL HepG2 Assay for GAL4 (Internal Marker) (AID 2282976; active = hit-call score of the fitted dose curve at least 0.9, where 1 is the maximum); settings: HepG2 Attagene TRANS GAL4 internal marker reporter
Procedure, shortened: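 Liver HepG2 line bearing multiplexed GAL4-UAS reporter constructs; 24 h chemical treatment. Transcripts were quantified as fluorescent fragments on capillary electrophoresis after RT-PCR and HpaI cut, with activity fitted upward from DMSO.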

[17] = ATG_Sox_CIS: Attagene CIS-FACTORIAL HepG2 Assay for human SRY-box transcription factor (SOX) (AID 2282960); settings: HepG2 Attagene cis-factorial SOX reporter, mRNA; actives raise or lower the signal
Procedure, shortened: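 After 24 h of chemical treatment, transfected HepG2 reporter cells are lysed for total RNA. Transcript levels come from RT-PCR with labelled primer extension and capillary electrophoresis, analysed bidirectionally versus DMSO.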

[18] = biological target: Estrogen receptor (Homo sapiens) (UniProt P03372); experiment: ATG_ERa_TRANS: Attagene TRANS-FACTORIAL HepG2 Assay for human Estrogen Receptor alpha (ERa) (AID 2282970; active = hit-call score of the fitted dose curve at least 0.9, where 1 is the maximum); settings: HepG2 Attagene TRANS ERa GAL4 reporter, mRNA
Procedure, shortened: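 Multiplexed cell-based reporter format in HepG2: chimeric ERa-Gal4 protein drives GAL4-UAS reporter transcription. Fluorescent reporter mRNA quantified by capillary electrophoresis 24 hours after dosing; endpoint fitted as signal gain against DMSO.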

[19] = ATG_M_19_TRANS: Attagene TRANS-FACTORIAL HepG2 Assay for M19 Transcription Factor (Internal Marker) (AID 2282974; active = hit-call score of the fitted dose curve at least 0.9, where 1 is the maximum); settings: HepG2 Attagene TRANS-FACTORIAL M19 internal marker reporter
Procedure, shortened: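 Measured here: internal-marker reporter transcript from HepG2 cells transfected with MRTUs, harvested at 24 h. cDNA PCR products were 6-FAM labelled by primer extension, cut with HpaI for 2 h at 37 C, and resolved by CE.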

Measured: AC50

Sequence of Nuclear receptor subfamily 1 group I member 3 (Homo sapiens) (Q14994 whole entry, looked up, the tested form may be a part): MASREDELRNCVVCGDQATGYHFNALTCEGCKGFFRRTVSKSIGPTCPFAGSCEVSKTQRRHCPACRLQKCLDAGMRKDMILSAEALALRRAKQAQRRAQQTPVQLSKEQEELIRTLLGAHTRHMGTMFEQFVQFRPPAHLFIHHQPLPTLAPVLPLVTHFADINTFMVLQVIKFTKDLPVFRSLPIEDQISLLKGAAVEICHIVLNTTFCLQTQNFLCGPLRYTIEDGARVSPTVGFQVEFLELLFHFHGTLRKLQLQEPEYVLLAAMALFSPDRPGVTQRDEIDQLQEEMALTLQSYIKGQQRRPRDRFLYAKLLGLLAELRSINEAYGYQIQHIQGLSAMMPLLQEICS
Sequence of Signal transducer and activator of transcription 3 (Homo sapiens) (P40763 whole entry, looked up): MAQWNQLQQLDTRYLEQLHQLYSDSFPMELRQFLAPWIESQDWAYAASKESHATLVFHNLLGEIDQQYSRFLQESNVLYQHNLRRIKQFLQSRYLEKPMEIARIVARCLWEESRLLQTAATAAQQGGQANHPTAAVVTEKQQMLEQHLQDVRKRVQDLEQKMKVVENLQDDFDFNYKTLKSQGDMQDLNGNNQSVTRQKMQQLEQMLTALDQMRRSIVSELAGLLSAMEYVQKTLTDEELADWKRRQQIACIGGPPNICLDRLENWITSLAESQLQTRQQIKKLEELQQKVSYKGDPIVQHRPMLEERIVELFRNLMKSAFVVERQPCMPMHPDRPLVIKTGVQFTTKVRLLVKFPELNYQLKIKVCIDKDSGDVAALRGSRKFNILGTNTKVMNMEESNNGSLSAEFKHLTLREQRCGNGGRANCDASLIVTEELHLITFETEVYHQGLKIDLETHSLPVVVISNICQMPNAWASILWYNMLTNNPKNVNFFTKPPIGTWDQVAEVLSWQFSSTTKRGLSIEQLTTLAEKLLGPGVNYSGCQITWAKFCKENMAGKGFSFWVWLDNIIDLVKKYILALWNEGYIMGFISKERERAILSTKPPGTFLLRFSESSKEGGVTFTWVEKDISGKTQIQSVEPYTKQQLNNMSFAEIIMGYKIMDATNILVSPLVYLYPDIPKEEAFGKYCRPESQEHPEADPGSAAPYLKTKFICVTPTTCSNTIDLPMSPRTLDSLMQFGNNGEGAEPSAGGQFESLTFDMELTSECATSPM
Sequence of Estrogen receptor (Homo sapiens) (P03372 whole entry, looked up, the tested form may be a part): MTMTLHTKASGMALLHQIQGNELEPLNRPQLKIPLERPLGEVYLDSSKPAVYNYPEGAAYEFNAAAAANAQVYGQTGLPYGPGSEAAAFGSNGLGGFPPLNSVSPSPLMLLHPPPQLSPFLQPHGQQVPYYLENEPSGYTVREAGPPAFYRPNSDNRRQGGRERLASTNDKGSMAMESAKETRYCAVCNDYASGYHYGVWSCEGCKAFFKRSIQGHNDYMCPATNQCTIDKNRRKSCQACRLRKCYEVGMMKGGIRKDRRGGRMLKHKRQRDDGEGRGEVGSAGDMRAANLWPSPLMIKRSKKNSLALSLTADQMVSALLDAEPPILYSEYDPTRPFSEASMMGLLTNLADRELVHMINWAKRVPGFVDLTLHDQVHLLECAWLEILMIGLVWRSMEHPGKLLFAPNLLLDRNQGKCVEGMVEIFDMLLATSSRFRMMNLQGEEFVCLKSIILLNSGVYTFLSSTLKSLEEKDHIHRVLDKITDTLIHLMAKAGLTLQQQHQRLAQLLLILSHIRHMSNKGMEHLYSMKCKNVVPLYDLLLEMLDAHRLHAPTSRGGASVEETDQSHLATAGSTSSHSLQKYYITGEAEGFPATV
Sequence of X-box-binding protein 1 (Homo sapiens) (P17861 whole entry, looked up): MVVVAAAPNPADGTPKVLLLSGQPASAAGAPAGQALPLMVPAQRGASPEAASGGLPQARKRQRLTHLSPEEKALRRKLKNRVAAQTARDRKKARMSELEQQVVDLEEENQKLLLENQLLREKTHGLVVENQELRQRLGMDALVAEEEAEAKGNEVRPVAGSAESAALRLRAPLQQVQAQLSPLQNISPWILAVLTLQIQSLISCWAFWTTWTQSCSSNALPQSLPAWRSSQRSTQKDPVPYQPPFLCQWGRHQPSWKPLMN
Sequence of Paired box protein Pax-6 (Homo sapiens) (P26367 whole entry, looked up): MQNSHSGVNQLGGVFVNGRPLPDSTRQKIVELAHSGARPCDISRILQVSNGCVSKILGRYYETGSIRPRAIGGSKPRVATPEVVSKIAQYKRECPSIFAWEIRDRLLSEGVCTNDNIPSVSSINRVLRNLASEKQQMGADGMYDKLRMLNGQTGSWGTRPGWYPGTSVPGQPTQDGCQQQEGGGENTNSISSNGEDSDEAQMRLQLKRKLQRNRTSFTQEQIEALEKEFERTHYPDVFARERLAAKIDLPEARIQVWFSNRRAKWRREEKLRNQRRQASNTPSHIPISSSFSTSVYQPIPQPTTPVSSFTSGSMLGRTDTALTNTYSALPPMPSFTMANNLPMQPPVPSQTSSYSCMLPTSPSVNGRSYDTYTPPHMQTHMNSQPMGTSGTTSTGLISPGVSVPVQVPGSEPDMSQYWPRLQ
Sequence of Transcription factor Sp1 (Homo sapiens) (P08047 whole entry, looked up): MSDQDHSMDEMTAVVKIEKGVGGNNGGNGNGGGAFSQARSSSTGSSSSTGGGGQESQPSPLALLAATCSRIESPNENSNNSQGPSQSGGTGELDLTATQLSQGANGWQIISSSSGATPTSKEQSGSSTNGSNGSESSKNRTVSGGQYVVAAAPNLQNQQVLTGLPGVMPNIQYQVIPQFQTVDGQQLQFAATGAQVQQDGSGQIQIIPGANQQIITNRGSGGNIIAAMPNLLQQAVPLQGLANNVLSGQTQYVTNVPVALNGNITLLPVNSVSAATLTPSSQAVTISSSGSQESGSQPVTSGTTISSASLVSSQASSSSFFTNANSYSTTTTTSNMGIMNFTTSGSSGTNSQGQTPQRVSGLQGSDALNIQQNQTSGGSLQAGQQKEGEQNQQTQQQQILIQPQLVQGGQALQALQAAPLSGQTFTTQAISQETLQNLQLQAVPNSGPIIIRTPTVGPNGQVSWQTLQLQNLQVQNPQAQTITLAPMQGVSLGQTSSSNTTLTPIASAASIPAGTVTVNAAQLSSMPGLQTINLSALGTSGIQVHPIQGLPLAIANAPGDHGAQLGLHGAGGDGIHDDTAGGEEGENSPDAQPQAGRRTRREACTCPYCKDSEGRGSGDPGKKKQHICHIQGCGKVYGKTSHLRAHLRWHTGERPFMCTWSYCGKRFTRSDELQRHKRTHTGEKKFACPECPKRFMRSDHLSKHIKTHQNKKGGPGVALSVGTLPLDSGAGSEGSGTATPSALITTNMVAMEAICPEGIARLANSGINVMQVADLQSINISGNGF

C=CC(=O)OCC(C)OCC(C)OCC(C)OC(=O)C=C (centres undefined)
active: [2] 64.5 µM | [3] 2.25 µM | [5] 44.5 µM | [7] 100 µM | [10] 71.5 µM | [12] 143 µM | [13] 6.27 µM
not listed: [17] | [18] | [19]
inactive: all other assays above

O=C1CCCCCCCCCCCN1
active: [3] 8.77 µM
not listed: [4] | [19]
inactive: all other assays above

CC(=O)c1ccccc1O
not listed: [4] | [14] | [16]
inactive: all other assays above

C=C[Si](OCCOC)(OCCOC)OCCOC
active: [3] 1.74 µM
not listed: [5] | [8] | [12] | [13] | [14] | [17]
inactive: all other assays above

CCNc1nc(NC(C)(C)C)nc(OC)n1
active: [3] 10.3 µM | [13] 19.3 µM
not listed: [5] | [10]
inactive: all other assays above

Cc1c(C(=O)c2c[nH]n(C)c2=O)ccc(S(C)(=O)=O)c1C1=NOCC1
active: [3] 14.4 µM
not listed: [8] | [13] | [14] | [16] | [18] | [19]
inactive: all other assays above

COc1ccc(-c2coc3cc(O)cc(O)c3c2=O)cc1
active: [3] 24.9 µM | [4] 100 µM | [13] 27 µM | [18] 0.432 µM | [15] 100 µM
not listed: [5] | [14]
inactive: all other assays above

CC=C(C)C=CC=C(C)C
active: [3] 6.96 µM
not listed: [4] | [13] | [16] | [19]
inactive: all other assays above

Oc1ccccc1Cc1ccccc1O
active: [2] 100 µM | [3] 26.3 µM | [7] 64.5 µM | [10] 37.9 µM | [13] 133 µM | [15] 144 µM
not listed: [9] | [14] | [17] | [18]
inactive: all other assays above
